Bioassay records as filed in PubChem BioAssay.
This is a sample that favours compounds with a hit; in the whole collection about 2.9% have one here.
EP2 antag: human EP2 receptor antagonists, primary screen, TR-FRET cAMP, C6 glioma cells | Prostaglandin E2 receptor EP2 subtype (Homo sapiens), P43116 | C6 glioma cells expressing human EP2; cells stimulated with saturating PGE2 | inhibition, % at 25 µM | 0.52% of 260,000 active | AID 1422, 2008;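 active means percent inhibition above 40 after rounding to a whole number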;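 further: rat C6 glioma host cells with rolipram phosphodiesterase inhibitor present; the protocol text gives 20 µM as final concentration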
PG9 Ab binder: binders of HIV-1 gp120 antibody PG9, primary screen, biochemical, TR-FRET; HIV-1 gp120 / PG9 antibody interaction; TR-FRET gp120-PG9 antibody binding; inhibition, % at 6.7 µM; 0.43% of 360,000 active; AID 624416, 2012; in the data active means inhibition above about 8.5%
RAM network inh: inhibitors of the yeast RAM network, primary screen, dse1pr::URA3 reporter, 5-FOA selection. inhibition, % at 50 µM. 1.8% of 190,000 active. S. cerevisiae dse1pr::URA3 reporter, 5-FOA growth OD615, 2 d; analog-sensitive cbk1-as2 kinase mutant strain;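 active means inhibition above a set limit, 3 SD over mean compound inhibition, cut at about 8.4% in these data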;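 further: 0% = DMSO-only wells with no growth and 100% = 10 µM 1-NA-PP1 full growth; inhibition rescues growth on 5-FOA so higher OD means more RAM inhibition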
SKN-1 inh: suppressors of acrylamide-induced Pgst-4::GFP reporter in worms, primary screen, SKN-1 inhibitor project, whole organism, uHTS, GFP/RFP fluorescence ratio, strain VP596; C. elegans VP596 Pgst-4::GFP/RFP ratio, 24 h; inhibition, % at 21.8 µM; 0.49% of 360,000 active; AID 624304, 2012;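 active means interference check ratio from 0.5 to 1.5 plus GFP to RFP signal ratio inhibition reaching or exceeding a fixed threshold, cut at about 30% in these data, passing the limit was not always enough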
Rev-erbA mod: modulators of Rev-erb alpha DNA binding, primary screen, biochemical, FITC-DNA, fluorescence polarization, uHTS | Nuclear receptor subfamily 1 group D member 1 (Homo sapiens), P20393 | Rev-erbα–FITC-DNA binding, 90 min | activity, % at 10 µM | 0.79% of 370,000 active;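 active means activity above about 14%, limit read from the data; passing the limit was not always enough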;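 further: 0% = DMSO wells with 35 nM protein and 100% = DMSO wells with 750 nM protein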
Target sequence (P20393 whole entry, looked up): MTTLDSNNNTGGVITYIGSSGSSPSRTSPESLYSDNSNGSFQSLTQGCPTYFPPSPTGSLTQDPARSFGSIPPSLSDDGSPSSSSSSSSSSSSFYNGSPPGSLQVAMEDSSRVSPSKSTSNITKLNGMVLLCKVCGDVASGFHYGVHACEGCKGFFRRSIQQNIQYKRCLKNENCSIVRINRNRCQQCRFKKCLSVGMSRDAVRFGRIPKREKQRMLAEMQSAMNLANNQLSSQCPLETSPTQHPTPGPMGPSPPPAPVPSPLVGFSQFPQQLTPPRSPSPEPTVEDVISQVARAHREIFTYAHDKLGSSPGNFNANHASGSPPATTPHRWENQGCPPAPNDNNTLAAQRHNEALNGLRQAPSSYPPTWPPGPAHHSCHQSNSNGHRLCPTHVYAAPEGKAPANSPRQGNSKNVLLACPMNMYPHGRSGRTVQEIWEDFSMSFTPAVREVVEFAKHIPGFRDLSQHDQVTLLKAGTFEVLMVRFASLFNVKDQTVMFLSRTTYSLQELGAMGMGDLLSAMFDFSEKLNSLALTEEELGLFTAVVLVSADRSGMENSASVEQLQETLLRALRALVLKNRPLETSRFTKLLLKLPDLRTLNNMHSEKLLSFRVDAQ
EP2 modulator: EP2 receptor modulators, cAMP readout, primary screen, cell-based, HTRF cAMP, PGE2 stimulation | AID 940, 2007 | EP2-expressing cells, cAMP HTRF FRET, PGE2 co-stimulation | induction, % at 25 µM | 0.83% of 260,000 active;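 active means compounds whose cAMP rise, as percent of the full-agonist control response, exceeds 60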;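 further: rat C6 glioma line stably carrying human EP2 under a CMV promoter; the protocol text gives 20 µM as final concentration; 100% = response of wells given 1 µM PGE2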
RAM 5-FOA: 5-FOA growth of efflux-deficient control yeast, dose response, counter-screen for RAM network inhibitor project, S. cerevisiae, OD615; shares compounds with RAM network inh; S. cerevisiae efflux-deficient reporter strain, 5-FOA growth OD615, 2 days; max inhibition, %; 1,200 tested, under 10 active; AID 1305, 2008; call rule not given here;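 further: plate controls were vehicle for no effect and reference inhibitor for full effect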
* hit, by the source's call; · = no result shown.

SMILES | EP2 antag | PG9 Ab binder | RAM network inh | SKN-1 inh | Rev-erbA mod | EP2 modulator | RAM 5-FOA
COc1ccc(C2NC(=O)NC(C)=C2C(=O)Nc2cc(C)ccc2C)cc1OC (stereo not drawn) | 10.1 | -0.9 | 11.8* | -6.8 | -2.8 | 23.1 | 4.3
CCCCCCNC(=O)c1cc(-c2ccco2)nc2ccccc12 | 11.0 | 3.5 | 13.3* | 1.8 | -5.2 | -14.0 | 2.5
CC1Oc2ccccc2N(Cc2ccccc2Cl)C1=O (stereo not drawn) | 8.4 | · | 0.9 | 5.9 | 8.1 | 49.6 | ·
Cc1c(N/C=C/C(=O)C(F)(F)F)c(=O)n(-c2ccccc2)n1C | 12.4 | -0.7 | -0.1 | 5.8 | 4.6 | 6.8 | ·
COc1cc(-c2cc(C(=O)Nc3ccc(S(=O)(=O)NCc4ccco4)cc3)c3ccccc3n2)cc(OC)c1OC | 7.0 | -1.1 | 12.9* | 9.1 | -3.2 | 0.2 | 4.5
COc1cccc(OCCNc2cc(N3CCOCC3)ccc2[N+](=O)[O-])c1 | 4.8 | -2.2 | 11.7* | -1.9 | 6.4 | -9.2 | 1.1
COc1ccc(NC(=O)c2ccco2)cc1NC(=O)c1ccc(C(C)(C)C)cc1 | 7.4 | · | · | · | · | -103.3 | ·
O=C(C1CCC1)N1CCC[C@@H](Cn2nc(-c3cccs3)ccc2=O)C1 | 8.9 | · | · | · | · | -16.1 | ·
Cc1nc2c(-c3ccc(F)cc3)c(C)nn2c(NCc2cccnc2)c1C | 12.1 | · | · | · | · | -43.4 | ·
CN(C[C@@H](CC1CCCCC1)N(C[C@H](Cc1ccccc1)N(CCc1ccccc1)N=O)N=O)N=O | 6.8 | -1.2 | 14.1* | 0.4 | 6.8 | 16.0 | 4.3
COc1ccc(C)cc1NC(=O)Cn1cnc2sc(C)c(S(=O)(=O)N3CCOCC3)c2c1=O | 4.4 | -1.0 | 6.2 | -18.0 | -4.8 | 13.8 | ·
CON/C=C(\C=Nc1ccc(C(F)(F)F)cc1)c1ncc(C(F)(F)F)cc1Cl | 0.9 | 0.6 | 13.3* | -24.0 | 2.6 | 8.0 | 1.9
COCCN(CCOC)c1nc(-c2ccc([N+](=O)[O-])cc2)nc2ccccc12 | · | -1.8 | · | 7.4 | -3.3 | · | ·
Cn1c(=O)[nH]c(=O)c2c1nc(Sc1ccccc1)n2CCc1ccccc1 | 8.6 | -1.2 | 0.6 | -3.1 | 16.1 | 29.5 | 1.9
CCOc1ccccc1-c1nc(-c2cc3ccccc3[nH]c2=O)no1 | 13.2 | · | · | · | · | -20.5 | ·
Cc1ccc(-c2csc3nnc(SCC(=O)Nc4nsc(-c5ccccc5)n4)n23)cc1 | 5.6 | -1.2 | 6.9 | 2.7 | -1.0 | -38.8 | ·
Clc1ccc2nc(N3CCNCC3)nc(-c3ccccc3)c2c1 | 10.9 | -1.4 | 2.9 | -5.2 | 4.6 | · | ·
CC(C)Oc1cccc(C(=O)NC(=S)Nc2cccc(C(F)(F)F)c2)c1 | 13.1 | -1.8 | 11.6* | -1.4 | -5.9 | 10.2 | 2.4
CCCCOc1cccc(C(=O)NC(=S)Nc2cccc(C(F)(F)F)c2)c1 | 4.9 | -2.9 | 13.4* | 0.8 | -0.2 | 29.3 | 3.0
Cn1nc(C(F)(F)F)c(/C=N/OC(=O)c2ccccc2)c1SCc1ccc(Cl)cc1 | 2.4 | 1.9 | 12.1* | 3.1 | 7.5 | 3.8 | 3.8
CCOC(=O)C1=C(N)OC2=C(C(=O)CC(C)(C)C2)C1c1ccc(F)cc1 (stereo not drawn) | 11.8 | · | · | · | · | 13.5 | ·
CCN(Cc1ccccc1)c1ccc(/C=N/NS(=O)(=O)c2cccc([N+](=O)[O-])c2)cc1 | 7.3 | -1.6 | 14.4* | 0.7 | 1.8 | 30.1 | 3.2
Cc1cccc(CSCCNC(=O)c2ccc(N(C)S(=O)(=O)c3ccccc3)cc2)c1 | 21.8 | 0.1 | 17.6* | -2.9 | -2.4 | -24.1 | 4.9
O=C(O)CNC(=O)/C(=C\c1ccc2c(c1)OCO2)NC(=O)c1ccc(Br)cc1 | 10.9 | -1.6 | 1.7 | -13.2 | 1.3 | -2.7 | ·
CN(c1ccc(C(=O)NCCSCc2ccccc2)cc1)S(=O)(=O)c1ccccc1 | 2.4 | -2.0 | 6.5 | 7.6 | 3.0 | -8.3 | ·
